This is one part of a sample in which hits are shown more often than they occur.
KDM5B inhibitor: inhibitors of human KDM5B histone demethylase; Q9UGL1; KDM5B demethylase, FDH-coupled NADH fluorescence (FDH is formaldehyde dehydrogenase); Potency, µM (titrated, usually from 57.7 µM), actives largely listed as inhibitors; 220,000 tested, 2.6% active; active means well fitted inhibition curve with a large enough effect; further: nearly all actives have a fitted effect of over 70% in size
Target sequence (Q9UGL1 whole entry, looked up): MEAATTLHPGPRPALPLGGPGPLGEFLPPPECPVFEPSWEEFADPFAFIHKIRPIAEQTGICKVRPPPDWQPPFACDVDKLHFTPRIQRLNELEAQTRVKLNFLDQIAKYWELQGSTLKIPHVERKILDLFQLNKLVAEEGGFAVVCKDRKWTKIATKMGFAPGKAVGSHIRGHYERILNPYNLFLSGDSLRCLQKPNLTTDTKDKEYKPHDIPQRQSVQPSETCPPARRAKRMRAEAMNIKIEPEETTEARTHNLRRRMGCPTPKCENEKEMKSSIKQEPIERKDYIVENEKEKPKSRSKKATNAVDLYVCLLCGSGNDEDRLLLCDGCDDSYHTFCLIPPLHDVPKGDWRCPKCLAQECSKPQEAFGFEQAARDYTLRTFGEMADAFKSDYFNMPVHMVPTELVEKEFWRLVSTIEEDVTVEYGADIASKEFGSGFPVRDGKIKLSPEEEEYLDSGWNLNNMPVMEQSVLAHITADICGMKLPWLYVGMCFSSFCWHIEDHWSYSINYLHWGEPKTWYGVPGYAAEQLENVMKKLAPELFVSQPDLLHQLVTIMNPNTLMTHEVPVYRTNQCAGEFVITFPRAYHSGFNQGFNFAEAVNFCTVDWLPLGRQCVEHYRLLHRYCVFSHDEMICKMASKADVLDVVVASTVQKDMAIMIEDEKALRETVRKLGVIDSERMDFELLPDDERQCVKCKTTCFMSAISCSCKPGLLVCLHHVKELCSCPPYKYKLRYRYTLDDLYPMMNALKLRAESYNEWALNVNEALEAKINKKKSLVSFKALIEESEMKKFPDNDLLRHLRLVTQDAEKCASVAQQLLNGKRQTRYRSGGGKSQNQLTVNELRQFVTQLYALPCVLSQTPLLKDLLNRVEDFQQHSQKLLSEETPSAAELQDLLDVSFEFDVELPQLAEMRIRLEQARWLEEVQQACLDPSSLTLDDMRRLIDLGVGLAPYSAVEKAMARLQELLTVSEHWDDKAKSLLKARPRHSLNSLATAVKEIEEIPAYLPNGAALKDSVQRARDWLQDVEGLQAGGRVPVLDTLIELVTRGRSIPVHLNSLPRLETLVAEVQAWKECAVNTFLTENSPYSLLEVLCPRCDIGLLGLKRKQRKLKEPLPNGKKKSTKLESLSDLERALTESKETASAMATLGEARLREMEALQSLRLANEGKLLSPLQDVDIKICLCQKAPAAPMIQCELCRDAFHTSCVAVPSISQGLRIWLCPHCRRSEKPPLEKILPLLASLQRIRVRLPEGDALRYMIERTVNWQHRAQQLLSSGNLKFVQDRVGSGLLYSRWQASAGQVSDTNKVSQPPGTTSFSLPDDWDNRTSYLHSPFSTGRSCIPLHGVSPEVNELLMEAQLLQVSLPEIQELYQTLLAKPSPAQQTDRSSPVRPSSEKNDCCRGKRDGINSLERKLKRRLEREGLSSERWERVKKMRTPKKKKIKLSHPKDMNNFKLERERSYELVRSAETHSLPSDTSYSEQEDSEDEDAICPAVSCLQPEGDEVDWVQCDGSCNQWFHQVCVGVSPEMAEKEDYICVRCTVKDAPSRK
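Inhibition is measured as reduced NADH fluorescence generation from FDH coupling to formaldehyde release. Truncated KDM5BΔAP at 200 nM final acts on H3K4me3 peptide (12.5 µM in substrate mix) in pH 7.5 HEPES buffer with Tween-20, 30 min, room temperature.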
Of the large screens only hits and unclear results are named; the others gave an inactive call.

c1ccc(Nc2cc3c(cn2)CN(Cc2ccsc2)CCN3)cc1	KDM5B inhibitor 40µM
CN(C)C[C@@H]1CN(c2ncccn2)C[C@H]1NC(=O)Cc1ccccc1F	KDM5B inhibitor 31.6µM
COc1ccc(C2=CC(c3ccc(Cl)cc3)n3nnnc3N2)c(OC)c1 (stereo not given)	none
O=C(NCc1cccc(Cl)c1)C1CCN(c2ncnc3nc[nH]c23)CC1	none
CCN1CCN(CCOc2ccc3c(=O)c(-c4ccc(Cl)cc4)c(C)oc3c2)CC1	none
CC(C)c1cc(C(=O)N2CCC(C(=O)N3CCCCCC3)CC2)c2ccccc2n1	none
Cc1cn2nc(C(=O)NC3CCCC3)cc2c(N2CCCC2)n1	none
COc1cccc(C(=O)NCCNC(=O)c2cn(C)c3ccccc23)c1	none
CC(C)CN(CC(C)C)C[C@H]1O[C@H](Cc2cc(COc3ccccc3)on2)CC[C@@H]1O	none
CCOC(=O)c1cnc2c(OC)cccc2c1Nc1ccccc1	none
CC(=O)Nc1cccc(-c2cc(C3=CCOCC3)c3cncn3c2)c1	KDM5B inhibitor 40µM
Cc1ccccc1OCc1nc(C2CN(C(=O)C(C)c3ccccc3)C2)no1 (stereo not given)	none
O=C(CCS(=O)(=O)c1ccc(F)cc1)Nc1ccc(OC(F)F)c(Cl)c1	none
CCCNC(=O)CCc1cc2cc(OC)ccc2[nH]c1=O	KDM5B inhibitor 32µM
Cn1c(CSc2ccccc2Cl)nc2c1c(=O)[nH]c(=O)n2C	none
CN1c2cc(C(=O)N3CCOCC3)ccc2OCC1CC(=O)NC(C)(C)C (stereo not given)	none
COc1ccc(OCc2nc(C)c(CCO)c(=O)n2CC(=O)Nc2ccc(C)c(C)c2)cc1	none
COc1ccc(-c2nn(C)c3sc(C(=O)NCCN(C)C)cc23)cc1OC	none
CCc1ccc(C2CC(=O)NC3=C2C(=O)CC(c2ccc(OC)cc2)C3)cc1 (stereo not given)	none
Cc1cccc(C)c1-c1cc(C(=O)N2CCOCC2)c2cnn(C)c2n1	none
CCOc1ccc(NC(=O)CC2C(=O)Nc3ccccc3N2C(=O)c2ccc(C(C)(C)C)cc2)cc1 (stereo not given)	none
COc1ccc(C(=O)Nc2oc3ccccc3c(=O)c2-c2ccc3c(c2)OCO3)cc1	none
Cc1cccc(-c2noc([C@@H]3C[C@@H](O)CN3Cc3cccc(C#N)c3)n2)c1	none
S=C(N/N=C/c1c(Cl)cccc1Cl)Nc1ccccc1	none
Cc1nn(C)c(C)c1CC(=O)NCc1cccnc1N1CCOCC1	none
Cc1ccc2[nH]c(=O)cc(C(=O)N3CCOC(CCCC(C)C)C3)c2c1 (stereo not given)	KDM5B inhibitor 28µM
COc1ccc([C@H]2CN(C(=O)c3nc(N)nc4c3CCCC4)C[C@@H]2N)cc1	KDM5B inhibitor 22µM
C=CCCC(CN1CCCC1)Oc1cc(N2CCOCC2)ncn1 (stereo not given)	none
COc1ccc(CN2CCOC(c3cccnc3)C2)cc1Cn1cccn1 (stereo not given)	none
C=C(C)CNC(=S)NNC(=S)NC1CCCC(C)C1C (stereo not given)	none
C1CCC(c2nc(CCOCC3CC3)no2)NC1 (stereo not given)	none
N#Cc1cccc(NC(=O)C2CCN(S(=O)(=O)c3ccc4c(c3)CCCN4C(=O)C3CCC3)CC2)c1	none
O=C(COC(=O)c1cc2ccccc2[nH]1)c1ccc2ccccc2c1	none
CCOCCCNCc1ccc(F)cc1	none
COc1cc(NC(=O)c2cc(=O)c3ccccc3o2)cc(OC)c1OC	none
O=C(Cc1c[nH]c2ncc(-c3cccc(CO)c3)cc12)N1CCOCC1	KDM5B inhibitor 28µM
O=C(CCc1cc(Cl)no1)Nc1ccc2oc(-c3ccc(F)cc3)cc(=O)c2c1	none
O=C(CN(C1CCCCC1)S(=O)(=O)c1ccc(Br)cc1)N1CCOCC1	none
COc1ccc(C)cc1CC(=O)NCc1nnc2ccccn12	none
N#C/C(=C\c1ccc(-c2ccc(Br)cc2)o1)C(=O)c1ccccc1	none
COc1cc(NC(=O)CCc2c(C)c3ccc(C)cc3oc2=O)cc(OC)c1OC	none
C=CCNC(=O)[C@@H]1Cc2cn(Cc3ccncc3)c3cccc(c23)[C@H](CC(C)C)N1	none
COCCNC(=O)c1nc(-c2cccnc2)c2cnccn12	none
CN(C)c1ccc(NC(=O)c2cc3cc(F)ccc3[nH]2)cc1	none
COCCOc1ccnc(-c2noc([C@@H]3CCCN3CC(C)(C)C)n2)c1	none
CCCCc1cn(CC2CCN(C(=O)c3ccsc3)CC2)nn1	none
COc1ccc([C@H]2CN(C(=O)C3(c4ccc(F)cc4)CC3)C[C@@H]2N)cc1	none
Cc1ccc(-c2nc(C#N)c(N3CCN(C(=O)c4ccco4)CC3)o2)cc1	none
CC(=O)Nc1nc2c(C)cc(NS(=O)(=O)c3ccc(F)cc3)cc2s1	none
Cc1ccc(C(=O)/C(C#N)=C/c2ccccc2OCc2ccc(Br)cc2)cc1	none
COCCNC(=S)N/N=C/c1c(OC)cc(OC)cc1OC	none
CCc1nc2nccc(-c3ccc(OC)cc3F)n2n1	none
NC(=O)Cn1ccc2cc(OCC3CCN(C(=O)C4CC4)CC3)cnc21	KDM5B inhibitor 35µM
O=c1c2c3c(nn2ccn1Cc1cc(F)ccc1F)CCCC3	none
Cn1ccc2c(C(=O)NCc3cnccn3)nc(-c3cccc(N4CCOCC4)c3)cc21	none
CSCC(=O)N[C@H]1CCN2C(=O)c3ccccc3NC(=O)[C@H]12	none
COc1ccc(C(=O)N[C@@H]2C=C[C@@H](c3c(C)nn(-c4ccc(C(F)(F)F)cc4)c3C)C2)cc1	none
Cn1c(CNC(=O)c2cc3c(s2)CN(C2CC2)C3)nc2ccccc21	KDM5B inhibitor 13µM
Cc1nnc(CN(C)c2ccc(-c3nc(-c4cccc(Cl)c4)no3)cn2)o1	KDM5B inhibitor 28µM
CCOC(=O)c1noc2ncn(CC(=O)Nc3cc(C)c(Cl)cc3OC)c(=O)c12	none
Cn1ccnc1C(NC(=O)Cc1ccc(-c2ccccc2)cc1)c1ccc(Cl)cc1 (stereo not given)	none
Cc1ccc2c(Cl)cc(Cl)c(OCC(=O)NC(=O)NC3CCCC3)c2n1	none
CC(=O)N1CCN(c2ccccc2NC(=O)C2(c3ccc(Br)cc3)CCCC2)CC1	none
Cc1cn2nc(C(=O)NCCc3cccs3)cc2c(N2CCCC2)n1	none
C1CCC(CN2CCCC(c3nc(CCOCC4CCOCC4)no3)C2)CC1 (stereo not given)	none
CCOC(=O)CCCCCNCc1ccccc1	none
COCCCNC(=S)NNC(=O)c1cc(C2CC2)nc2ccccc12	none
CC(N)(C(=O)O)c1ccc(C(F)(F)F)cc1 (stereo not given)	none
COCCN1CC2(CCC1=O)CCN(C(=O)c1c(C)cccc1C)CC2	none
O=C(CCC[C@H]1NC[C@@H]2C[C@H]1CN(Cc1ccccc1)C2)NCC1CCCCC1	none
Cc1cc(C(=O)N2CCN(C(=O)C(C)C)CC2)c2ccccc2n1	none
O=C(N/N=C(/c1ccccc1)c1cccnc1)c1cccs1	none
COc1ccc(-c2[nH]nc3ncc(-c4ccccc4F)nc23)cc1F	none
Cc1ccccc1-c1cnc2[nH]cc(CC(=O)N3CCOCC3)c2c1	KDM5B inhibitor 35µM
Cn1c([C@H]2CCN(Cc3ncc[nH]3)C2)nc2ccccc21	KDM5B inhibitor 35µM
Cc1sc2nc(C(C)Sc3nnnn3C)[nH]c(=O)c2c1C (stereo not given)	none
